Data: ChEMBL document CHEMBL3988442, “University of Dundee, Small-Polar-MMV Screening Library” (2021)
Screen size: about 66,000 compounds; about 960 (1.5%) showed an effect of 50% or more. Shown is part of a subset that was picked to be rich in strong results.

Test system: Trypanosoma brucei
Assay: Trypanosoma brucei 72 hour study
Format: functional, organism-based
Set-up: scale not given: in the data most compounds retested in dose-response had high values

CC(=O)N1CCCN(C(=O)c2ccc(=O)n(C)c2)c2ccccc21
Percent Effect (30.3 µM, […]): -14.08%

Cn1cc(N2CC3(CCN(CC4CC4)CC3)OCC2=O)cn1.O=C(O)C(F)(F)F
Percent Effect (30 µM, 30.03 µM): -14.55%

O=C(NCCC1=CCCCC1)c1n[nH]c2c1CCCC2
Percent Effect (30.3 µM, […]): 9.564%

Cc1cc(C(=O)N2CCN(C)CC2)nn1CC(=O)NCc1cccs1.Cl
Percent Effect (30.3 µM, […]): 4.887%

CN1CCc2c(C#N)c(NCC3CCCO3)n3cnnc3c2C1.Cl (configuration not stated)
Percent Effect (30 µM, 30.03 µM): -22.69%

CC(NC(=O)CSCC(N)=O)c1ccccc1Oc1ccccc1 (configuration not stated)
Percent Effect (30.3 µM, […]): 5.896%

CN1[C@H](CN2CCCC2)C[C@@H]2CN(C(=O)c3cccn3C)CC[C@@H]21.O=C(O)C(F)(F)F.O=C(O)C(F)(F)F
Percent Effect (30.3 µM, […]): 14%

O=C(O)c1cc(S(=O)(=O)Nc2cnn(C3CCOCC3)c2)ccc1F
Percent Effect (30 µM, 30.03 µM): -3.686%

O=S(=O)(Nc1cnn(C2CCOCC2)c1)c1ccc(F)c(F)c1
Percent Effect (30 µM, 30.03 µM): 51.53%

Cc1ccc(S(=O)(=O)Nc2cnn(C3CCOCC3)c2)cc1C
Percent Effect (30 µM, 30.03 µM): -12.07%

CC(C)CS(=O)(=O)N1CCC2(CN(c3ccsc3)C(=O)CN2C)C1.O=C(O)C(F)(F)F (configuration not stated)
Percent Effect (30 µM, 30.03 µM): -44.48%

Cl.NCCC(=O)Nc1ccc(-c2ccccc2)cc1
Percent Effect (30.3 µM, […]): 22.23% | Percent Effect (10 mM, 10 mM as filed; unlikely as a test dose): 97.12%

CC(=O)Nc1ccc(-c2ccccc2NC(=O)CN)cc1
Percent Effect (30 µM, 30.03 µM): -52.76%

O=C(CCn1ccccc1=O)Nc1ccc(C(=O)O)cc1
Percent Effect (30 µM, 30.03 µM): 4.206%

O=C(O)C(F)(F)F.O=C([C@H]1C[C@H]2OCC[C@H]2N(CC2CC2)C1)N1CCCCO1
Percent Effect (30.3 µM, […]): -275.5%

O=C(O)C(F)(F)F.O=C1COC2(CCN(Cc3ccsc3)CC2)CN1
Percent Effect (30 µM, 30.03 µM): -11.85%

CS(=O)(=O)NCC1CCCN(Cc2ccccc2F)C1 (configuration not stated)
Percent Effect (30 µM, 30.03 µM): -12.86%

COC1CN(C(=O)Nc2ccccc2)CCC(=O)N(C)c2ccccc21 (configuration not stated)
Percent Effect (30.3 µM, […]): -31.75%

COC1CCN(C(=O)Nc2ccccc2)CC(=O)N(C)c2ccccc21 (configuration not stated)
Percent Effect (30.3 µM, […]): 83.76%

COC1CCN(C(=O)C2CCCC2)CC(=O)N(C)c2ccccc21 (configuration not stated)
Percent Effect (30.3 µM, […]): -34.54%

COCCOc1cccc(CNCc2c(C)nn(C)c2N(C)C)c1
Percent Effect (10 µM): -49.16%

Cc1nc(C)n(CC2CCCN(c3ncnc4[nH]ccc34)C2)n1 (configuration not stated)
Percent Effect (30 µM, 30.03 µM): 50.76%

Cc1nc(C)n(CC2CCCN(c3ncnc4ccccc34)C2)n1 (configuration not stated)
Percent Effect (30.3 µM, […]): 12.87%

Cc1nc(C)n(CC2CN(c3ncnc4[nH]ccc34)CCO2)n1 (configuration not stated)
Percent Effect (30 µM, 30.03 µM): 20.56%

CC(C)NC(=O)[C@@]12CCO[C@@H]1CCN(Cc1ccco1)C2.O=C(O)C(F)(F)F
Percent Effect (30.3 µM, […]): -46.6%

COc1cc(C)c(-c2ccc(F)c3c2OC(CN)C3)cc1C (configuration not stated)
Percent Effect (30 µM, 30.03 µM): -14.37%

CCN1CCn2c(C)cnc2C12CCN(C(=O)N(C)C)CC2.O=C(O)C(F)(F)F.O=C(O)C(F)(F)F
Percent Effect (30.3 µM, […]): -17.98%

CC(C)(C)c1cnc(CN2CCCCC2Cn2cccn2)o1 (configuration not stated)
Percent Effect (30.3 µM, […]): -24.92% | Percent Effect (10 mM, 10 mM as filed; unlikely as a test dose): -80.62%

CCC1CCCCN1Cc1ncc(C(C)(C)C)o1 (configuration not stated)
Percent Effect (30.3 µM, […]): 100.3% | Percent Effect (10 mM, 10 mM as filed; unlikely as a test dose): -33.47%

CC(C)(C)c1cnc(CN2CCC[C@H]2CO)o1
Percent Effect (30 µM, 30.03 µM): 19.26%

Cc1nc(C)n(CC2CCCN2Cc2ncc(C(C)(C)C)o2)n1 (configuration not stated)
Percent Effect (30.3 µM, […]): 101.7% | Percent Effect (10 mM, 10 mM as filed; unlikely as a test dose): -27.43%

Cc1cc(C)n(CC2CCCN2Cc2ncc(C(C)(C)C)o2)n1 (configuration not stated)
Percent Effect (30.3 µM, […]): 1.727% | Percent Effect (10 mM, 10 mM as filed; unlikely as a test dose): -8.311%

Cc1nc(C)n(CC2CCCCN2Cc2ncc(C(C)(C)C)o2)n1 (configuration not stated)
Percent Effect (30 µM, 30.03 µM): 13.64%

O=C(c1ccc[nH]1)N1CCCC(c2cc(C(F)(F)F)[nH]n2)C1 (configuration not stated)
Percent Effect (30 µM, 30.03 µM): 38.21%

CC(C)(C)CN1CC(O)CN(C(=O)c2cccc(C(F)(F)F)c2)CC1=O (configuration not stated)
Percent Effect (30.3 µM, […]): -4.351%

Cc1nn(C)c2c(=O)n(CC(=O)NCC3CCCO3)ccc12 (configuration not stated)
Percent Effect (30 µM, 30.03 µM): -1.766%

Cc1cccc(CN2CCO[C@@H]3CC(COc4ccccn4)C[C@H]32)n1.O=C(O)C(F)(F)F.O=C(O)C(F)(F)F (some centres not stated)
Percent Effect (30.3 µM, […]): -29.04%

Cc1ccc(CN2C[C@H](NC(=O)c3nccn3C)[C@H]3OCCC[C@H]32)o1
Percent Effect (30.3 µM, […]): -18.85%

COc1ccc(-c2ccc(C3CNCCO3)nc2)cc1.Cl (configuration not stated)
Percent Effect (30.3 µM, […]): -17.4%

Cl.O=C1CC2(CCCNC2)C(=O)N1Cc1ccc(Cl)cc1 (configuration not stated)
Percent Effect (30.3 µM, […]): 7.931%

COC(=O)[C@H](CCSC)NC(=O)Cc1c(C)nn(-c2ccccc2)c1C
Percent Effect (30 µM, 30.03 µM): 101%

Cc1c(C)n(-c2ccccn2)c2nc3c(c(N)c12)CCCC3
Percent Effect (30 µM, 30.03 µM): 65.81%

CC(C)C1CN(S(C)(=O)=O)CCCN1Cc1ccc(F)cc1 (configuration not stated)
Percent Effect (30 µM, 30.03 µM): -25.6%

CC1=N[C@@]2(CC[C@@H]3CN(Cc4ccccc4F)C[C@@H]32)C(=O)N1CC1CC1.O=C(O)C(F)(F)F
Percent Effect (30 µM, 30.03 µM): 55.44%

O=C(NC1CCCC1)C1Cc2nc(-c3ccsc3)sc2N1CC1CC1 (configuration not stated)
Percent Effect (30.3 µM, […]): 33.5%

Fc1ccc(CN2CCC3(CCCN(c4nncs4)C3)C2)cc1.O=C(O)C(F)(F)F (configuration not stated)
Percent Effect (30.3 µM, […]): -195.3%

CC(C)NC(=O)c1csc(NC2CC2)n1
Percent Effect (30 µM, 30.03 µM): -15.9%

CCn1ccnc1CN1CCCC(CO)(Cc2cccc(Cl)c2)C1 (configuration not stated)
Percent Effect (30 µM, 30.03 µM): 109.3%

CC(=O)N1CCCC2(C1)CN(c1nncs1)CCO2.O=C(O)C(F)(F)F (configuration not stated)
Percent Effect (30.3 µM, […]): -90.31%

O=C(O)C(F)(F)F.O=C(O)C(F)(F)F.O=C(c1cccnc1)N1CCn2nnc(COc3ccccn3)c2C1
Percent Effect (30 µM, 30.03 µM): 20.03%

COc1ccc2c(c1)nc1n2[C@@H](CNC(=O)c2cccnc2)COC1
Percent Effect (30.3 µM, […]): -10.65%

O=C(O)C(F)(F)F.O=C(c1cscn1)N1CCCC2(CCN2Cc2cccc(F)c2)C1 (configuration not stated)
Percent Effect (30.3 µM, […]): 27.36%

CSc1ccc(-c2nc(CN3CCC(NC(C)=O)CC3)c(C)o2)cc1
Percent Effect (30 µM, 30.03 µM): 23.08%

O=C(NCCC1COc2ccccc2O1)c1ccc(-c2cn[nH]c2)nc1 (configuration not stated)
Percent Effect (30 µM, 30.03 µM): 81.06%

Cc1nc(CNC(=O)Nc2ccc3c(ccn3CCN(C)C)c2)no1
Percent Effect (30.3 µM, […]): -6.711%

O=C(C[C@@H]1COC[C@H]2CN(C(=O)c3cccnc3)C[C@@H]12)N1CCCC1.O=C(O)C(F)(F)F
Percent Effect (30 µM, 30.03 µM): -25.13%

CC(C)N1CCC2(CC1)CC(NCc1ccccn1)c1ccccc1O2.O=C(O)C(F)(F)F.O=C(O)C(F)(F)F.O=C(O)C(F)(F)F (configuration not stated)
Percent Effect (30 µM, 30.03 µM): 2.75%

O=C(O)C(F)(F)F.O=C(c1ccc(F)cc1)N1CCC2(CC1)CC(N1CCOCC1)C2
Percent Effect (30.3 µM, […]): -59.01%

O=C(c1cc(-c2ccn(CC3CC3)n2)n2ccccc12)N1CCCO1
Percent Effect (30.3 µM, […]): -0.5665%

CSc1ccc(CN2CCCC3(CNC(=O)c4ccccc4O3)C2)cc1 (configuration not stated)
Percent Effect (30.3 µM, […]): 60.61%

COCc1cc(CNC(=O)c2cc(NC(C)=O)ccc2Cl)n[nH]1
Percent Effect (30 µM, 30.03 µM): -15.93%

CCCn1cc(-c2cc(-c3ccoc3)c(C#N)c(N)n2)c(C)n1
Percent Effect (30 µM, 30.03 µM): -1.944%

CN(Cc1cccnc1)C1CC2(CCN(Cc3ccccn3)CC2)C1.O=C(O)C(F)(F)F.O=C(O)C(F)(F)F.O=C(O)C(F)(F)F
Percent Effect (30.3 µM, […]): -569.4%

COc1cc(N2CC[C@@H]3O[C@H](C(=O)N(C)C)C[C@@H]32)ncn1.O=C(O)C(F)(F)F
Percent Effect (30.3 µM, […]): -9.278%

Cc1ccsc1C(=O)NCc1ccnc(C2CCCOC2)n1 (configuration not stated)
Percent Effect (30.3 µM, […]): 54.51%

CCOC(=O)C1(CCOC)CCN(Cc2nccn2CC)CC1
Percent Effect (30.3 µM, […]): -0.1521%

CCn1cc2c(n1)CN(Cc1ccncc1)CC2COCC1CC1.O=C(O)C(F)(F)F.O=C(O)C(F)(F)F (configuration not stated)
Percent Effect (30 µM, 30.03 µM): 16.48%

O=C(c1ccc(-c2cc[nH]n2)cc1)N1CC[C@H](CO)[C@H](O)C1
Percent Effect (30 µM, 30.03 µM): 0.05802%

CC1=C[C@@H](CN2CCN(C)CC2)[C@H](C(C)C)C[C@H]1Cc1nnc(C)o1
Percent Effect (30 µM, 30.03 µM): 28.22%

Cc1cnc(N2CCc3c(CN(C)Cc4ccco4)cncc3C2)nc1
Percent Effect (30.3 µM, […]): 5.943%

CC(C)CCNC(=O)c1csc(NC2CC2)n1
Percent Effect (30 µM, 30.03 µM): 55.59%

CCc1ccc(C2NCCc3cc4c(cc32)OCCO4)cc1 (configuration not stated)
Percent Effect (30.3 µM, […]): 67.24%

CC1c2ncc(Cn3cncn3)n2CCN1C(=O)c1ccsc1 (configuration not stated)
Percent Effect (30.3 µM, […]): -6.898%

COCCCN(C)c1cc(C(F)(F)F)nc(-c2cccnc2)n1
Percent Effect (30 µM, 30.03 µM): 14.1%

COc1cc(-c2nc3c([nH]2)CCCNC3=O)ccc1O
Percent Effect (30 µM, 30.03 µM): 4.773%

Cc1ccc(N(C)C2CCN(C(=O)c3ccsc3)CC2)nn1
Percent Effect (30 µM, 30.03 µM): 59.68%

Cc1n[nH]c(C)c1CCC(=O)N1CCC(O)(CN2CCOCC2)C1 (configuration not stated)
Percent Effect (30.3 µM, […]): -4.476%

Cn1c(CN2CCN(CC3CCCO3)CC2)nc2ccccc21 (configuration not stated)
Percent Effect (30.3 µM, […]): -39.6%

Cc1cc(-c2cnc(NCc3ccc4c(c3)OCO4)nc2C(C)C)on1
Percent Effect (30.3 µM, […]): 70.78%

CCCOCCCNc1nccc(-c2cn(C)nc2C)n1
Percent Effect (30 µM, 30.03 µM): 60.81%

CCOC(=O)N1CCc2ccccc2C12CCNCC2.Cl
Percent Effect (30.3 µM, […]): -45.47%

CC(=O)NC1CCN(c2ccnc(C3CCNCC3)c2)CC1.O=C(O)C(F)(F)F
Percent Effect (30.3 µM, […]): -10.98%

Cc1ccc(CN2CCCC3(CCN(S(C)(=O)=O)C3)C2)o1.O=C(O)C(F)(F)F (configuration not stated)
Percent Effect (30 µM, 30.03 µM): 16.24%

Cc1nc(CN2CCO[C@@H]3CN(Cc4nccs4)C[C@@H]3C2)cs1.O=C(O)C(F)(F)F.O=C(O)C(F)(F)F
Percent Effect (30 µM, 30.03 µM): 45.29%

Cc1nnc(NC(=O)c2cc(S(=O)(=O)N3CCSCC3)c[nH]2)s1
Percent Effect (30 µM, 30.03 µM): 37.66%

Cc1ccc(C)c(CSc2nnc(C(N)C(C)C)o2)c1.Cl (configuration not stated)
Percent Effect (30 µM, 30.03 µM): -51.12%

COC(=O)c1ccc2c(-c3ccnc(NCCO)n3)c[nH]c2c1
Percent Effect (30.3 µM, […]): 8.363%

CS(=O)(=O)NCc1cnc2n1CCN(Cc1cccnc1)CC2.O=C(O)C(F)(F)F.O=C(O)C(F)(F)F
Percent Effect (30 µM, 30.03 µM): -10.23%

Cn1nc(C(=O)N2CCOCC2)cc1C(=O)Nc1c(Cl)cccc1Cl
Percent Effect (30 µM, 30.03 µM): -27.89%

Cc1ccc(C2COCCN2C(=O)c2ccc(N(C)C)cc2)o1 (configuration not stated)
Percent Effect (30 µM, 30.03 µM): 5.525%

O=C(O)C(F)(F)F.O=C(c1cnccn1)N1CCCC2(CCN(Cc3ccsc3)CC2)C1
Percent Effect (30.3 µM, […]): -8.407%

O=C(O)C(F)(F)F.O=C([C@H]1CC[C@@H]2[C@@H](CCN2C2CCCCC2)O1)N1CCOCC1
Percent Effect (30.3 µM, […]): 2.517%
